Holding throughout (test): NCI-60 one-dose screen, 48 h (100 = growth as untreated, 0 = no growth, -100 = all killed)
One assay concerns K-562 leukemia. The note with it: 10 µM unless noted.
In a further assay the test system is MALME-3M melanoma. As to conditions: 10 µM unless noted.
The subject of a further assay is MDA-MB-231 breast. The note with it: 10 µM unless noted.
A further assay concerns RXF 393 renal. The note with it: 10 µM unless noted.
Another assay concerns SF-268 CNS. As to conditions: 10 µM unless noted.
A further assay has as its system SF-295 CNS. The note with it: 10 µM unless noted.
Another assay has as its system SF-539 CNS. As to conditions: 10 µM unless noted.
A further assay concerns UACC-257 melanoma. As to conditions: 10 µM unless noted.
The next assay relates to M14 melanoma. The note with it: 10 µM unless noted.
The next assay deals with HCT-15 colon. As to conditions: 10 µM unless noted.
The next assay deals with HT29 colon. As to conditions: 10 µM unless noted.
The next assay has as its system SNB-19 CNS. The note with it: 10 µM unless noted.
The subject of another assay is U251 CNS. The note with it: 10 µM unless noted.
The test system of another assay is PC-3 prostate. As to conditions: 10 µM unless noted.
Another assay deals with SK-MEL-5 melanoma. The note with it: 10 µM unless noted.
A further assay has as its system UACC-62 melanoma. The note with it: 10 µM unless noted.
A further assay relates to LOX IMVI melanoma. The note with it: 10 µM unless noted.
The next assay concerns SK-MEL-28 melanoma. The note with it: 10 µM.
Another assay has as its system SK-MEL-2 melanoma. As to conditions: 10 µM unless noted.

Compounds without any hit were thinned out: in the full panel of roughly 83,000, 20% have a hit.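 Cell lines were cultured in 96-well plates, exposed to a single compound concentration, and assessed for percent growth 48 hours later.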 A number with no mark means an inactive call. Calls of active or inactive are those of the source. The calls were made as follows: active = growth percent below 10; inactive = the rest.

On to `Clc1ccc(Oc2ccc(Nc3ncnc4onc(-c5ccccc5)c34)cc2)c(Cl)c1`, for which the growth with K-562 leukemia was 78.1%; in the assay with MALME-3M melanoma, 105%; with MDA-MB-231 breast it was 99.7%; with RXF 393 renal it was 120%; in the assay with SF-268 CNS, 102%; in the assay on SF-295 CNS, 97%. In addition, the growth was 98.8% in the assay on SF-539 CNS; 99% in the assay on UACC-257 melanoma; 95.6% in the assay on M14 melanoma; 89% with HCT-15 colon; 84.2% in the assay on HT29 colon; 106% in the assay with SNB-19 CNS. For the same compound, the growth in the assay on U251 CNS was 102%; with PC-3 prostate, 94.2%; in the assay with SK-MEL-5 melanoma, 93.4%; with UACC-62 melanoma, 81%; with LOX IMVI melanoma it was 98.4%; in the assay on SK-MEL-28 melanoma it was 102%. Besides, the growth in the assay on SK-MEL-2 melanoma is 104%.

On to `CNC(=O)c1cc(Oc2ccc(CC(=O)Nc3cc(C(C)(C)C)cn3C)cc2)ccn1`, for which the growth is 35.5% in the assay on K-562 leukemia; 50.6% with MALME-3M melanoma; 67.8% with MDA-MB-231 breast; 105% with RXF 393 renal; 86.4% in the assay on SF-268 CNS; 45.4% in the assay with SF-295 CNS. For the same compound, the growth in the assay on SF-539 CNS was 68.3%; in the assay on UACC-257 melanoma, 56.5%; with M14 melanoma, 84.7%; with HCT-15 colon it was 93.8%; with HT29 colon, 88%; in the assay on SNB-19 CNS, 69.9%. For the same compound, the growth in the assay with U251 CNS is 88.6%; in the assay with PC-3 prostate it was 75.9%; in the assay with SK-MEL-5 melanoma it was 8.83% (active); with UACC-62 melanoma, 62.9%; with LOX IMVI melanoma, 67%; with SK-MEL-28 melanoma it was 79.8%. In addition, the growth with SK-MEL-2 melanoma was 67.1%.

As to `COc1ccc(-c2nsc3c2NC(=O)CC3c2cccc(OC)c2)cc1` (configuration not stated), the growth in the assay on K-562 leukemia was 18.9%; in the assay with MALME-3M melanoma, 41.5%; in the assay on MDA-MB-231 breast, 73.3%; in the assay on RXF 393 renal it was 16.8%; in the assay with SF-268 CNS it was 62.3%; in the assay on SF-295 CNS, 15.5%. The growth with SF-539 CNS was 13%; in the assay with UACC-257 melanoma, 74.7%; in the assay on M14 melanoma it was 28.6%; with HCT-15 colon it was 26.4%; with HT29 colon it was 8.58% (active); in the assay on SNB-19 CNS it was 70.3%. In addition, the growth was 37.8% in the assay with U251 CNS; 23.8% in the assay on PC-3 prostate; 31.6% with SK-MEL-5 melanoma; 41.5% in the assay on UACC-62 melanoma; 50.3% with LOX IMVI melanoma; 45.3% in the assay with SK-MEL-28 melanoma. The growth in the assay on SK-MEL-2 melanoma is 34.1%.

For `CC(C)C[C@H](C(=O)N[C@H](C(N)=O)C(C)C)N1CC=CCN(OCc2ccccc2)S1(=O)=O`, the growth is 100% [2.5 µM] in the assay on K-562 leukemia; 113% [2.5 µM] in the assay on MALME-3M melanoma; 93.4% [2.5 µM] with MDA-MB-231 breast; 111% [2.5 µM] in the assay on RXF 393 renal; 108% [2.5 µM] with SF-268 CNS; 114% [2.5 µM] in the assay with SF-295 CNS. The growth in the assay with SF-539 CNS was 99.9% [2.5 µM]; in the assay on UACC-257 melanoma, 91.2% [2.5 µM]; in the assay with M14 melanoma, 100% [2.5 µM]; with HCT-15 colon it was 104% [2.5 µM]; with HT29 colon it was 102% [2.5 µM]; in the assay with SNB-19 CNS it was 94.7% [2.5 µM]. Also, the growth with U251 CNS was 97.1% [2.5 µM]; with PC-3 prostate, 98.5% [2.5 µM]; in the assay on SK-MEL-5 melanoma it was 106% [2.5 µM]; in the assay with UACC-62 melanoma, 98.8% [2.5 µM]; in the assay on LOX IMVI melanoma, 95.7% [2.5 µM]; in the assay on SK-MEL-2 melanoma it was 98.9% [2.5 µM].

For the compound `O=C(O)CCC(=O)c1ccc(C2CCCCCC2)cc1`, the growth in the assay on K-562 leukemia is 90.2%; with MALME-3M melanoma, 91.5%; in the assay with MDA-MB-231 breast it was 109%; with RXF 393 renal, 115%; in the assay on SF-268 CNS, 97.5%; in the assay on SF-295 CNS it was 97.4%. In addition, the growth with SF-539 CNS is 97.1%; in the assay with UACC-257 melanoma it was 94.6%; in the assay with M14 melanoma it was 102%; in the assay with HCT-15 colon, 105%; in the assay with HT29 colon it was 91.6%; in the assay with SNB-19 CNS, 93.2%. Moreover, the growth with U251 CNS is 96%; with PC-3 prostate, 99.2%; in the assay on SK-MEL-5 melanoma, 105%; in the assay on UACC-62 melanoma, 106%; in the assay on LOX IMVI melanoma, 99%; in the assay with SK-MEL-28 melanoma, 113%. For the same compound, in the assay on SK-MEL-2 melanoma, the growth is 105%.

As for `COc1ccccc1C(=O)O/N=C(\N)Cc1cccc2ccccc12`, the growth is 75.7% in the assay with K-562 leukemia; 23.6% in the assay with MALME-3M melanoma; 77.3% with MDA-MB-231 breast; 102% with RXF 393 renal; 80.9% in the assay on SF-268 CNS; 52.2% in the assay with SF-295 CNS. Also, the growth in the assay on SF-539 CNS is 97.2%; in the assay on UACC-257 melanoma, 73.9%; in the assay on M14 melanoma, 86.3%; with HCT-15 colon it was 75.7%; in the assay on HT29 colon it was 77.7%; with SNB-19 CNS, 87.7%. Also, the growth was 90.9% in the assay with U251 CNS; 78.6% with PC-3 prostate; 70.4% with SK-MEL-5 melanoma; 83.3% in the assay with UACC-62 melanoma; 70.6% in the assay with LOX IMVI melanoma; 114% in the assay on SK-MEL-28 melanoma. Besides, the growth with SK-MEL-2 melanoma was 89.6%.

Turning to `COc1ccc(/C=C/C(=O)c2ccc(Nc3nc(NCCO)nc(Nc4ccc(Cl)cc4)n3)cc2)cc1`, the growth in the assay with K-562 leukemia is 62.3%; with MALME-3M melanoma, 97.2%; in the assay with MDA-MB-231 breast it was 70%; in the assay with RXF 393 renal, 66.3%; in the assay on SF-268 CNS, 65.7%; with SF-295 CNS, 93.6%. Besides, the growth is 74.9% in the assay on SF-539 CNS; 100% in the assay with UACC-257 melanoma; 67.9% with M14 melanoma; 38.2% in the assay with HCT-15 colon; 40% with HT29 colon; 85% in the assay on SNB-19 CNS. Besides, the growth is 53.4% in the assay with U251 CNS; 50.6% in the assay on PC-3 prostate; 66.9% with SK-MEL-5 melanoma; 69.7% in the assay on UACC-62 melanoma; 61.6% with LOX IMVI melanoma; 79.2% in the assay on SK-MEL-28 melanoma. The growth in the assay with SK-MEL-2 melanoma was 98.1%.

Source of the values: PubChem BioAssay (NCI).
